Data from PubChem BioAssay (NCI).
The panel holds about 83,000 compounds, 20% with a hit somewhere; the sample as a whole holds those more often.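 Activity criterion: percent growth below 10, measured after cells in 96-well plates were exposed to a single compound concentration for 48 hours.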 Unmarked numbers belong to inactive results. The source made the active and inactive calls.

What was measured:
Assay in all cases: NCI-60 one-dose screen, 48 h (100 = growth as untreated, 0 = no growth, -100 = all killed)
Conditions in all cases: 10 µM unless noted
[1] = tested on: HCT-15 colon
[2] = tested on: HT29 colon
[3] = tested on: SNB-75 CNS
[4] = tested on: SNB-19 CNS
[5] = tested on: U251 CNS
[6] = tested on: PC-3 prostate
[7] = tested on: SK-MEL-5 melanoma
[8] = tested on: UACC-62 melanoma
[9] = tested on: LOX IMVI melanoma
[10] = tested on: SK-MEL-28 melanoma
[11] = tested on: SK-MEL-2 melanoma
[12] = tested on: EKVX NSCLC
[13] = tested on: SN12C renal
[14] = tested on: UO-31 renal
[15] = tested on: TK-10 renal
[16] = tested on: ACHN renal
[17] = tested on: CAKI-1 renal
[18] = tested on: A498 renal
[19] = tested on: CCRF-CEM leukemia
[20] = tested on: MOLT-4 leukemia

SMILES	growth [1]	growth [2]	growth [3]	growth [4]	growth [5]	growth [6]	growth [7]	growth [8]	growth [9]	growth [10]	growth [11]	growth [12]	growth [13]	growth [14]	growth [15]	growth [16]	growth [17]	growth [18]	growth [19]	growth [20]
N#Cc1c(NC(=O)c2ccccc2)sc2c1CCC(=O)C2	-3.43% (active)	14.1%	-6.39% (active)	19.1%	13.4%	12%	-75.8% (active)	1.83% (active)	6.26% (active)	17.5%	13.6%	21.7%	11.6%	-16.4% (active)	39.5%	5.88% (active)	-27.3% (active)	78.3%	7.52% (active)	8.12% (active)
CC1=NN(c2nc(SCC(=O)Nc3nc4ccc(C)cc4s3)nc(-c3ccccc3)c2C#N)C(=O)C1	105%	104%	75.4%	97.3%	102%	97.1%	100%	94.3%	101%	105%	111%	106%	95.6%	67.8%	131%	96.3%	87.3%	101%	107%	99.8%
COc1ccc(-c2nc(/C=C3\SC(=NCc4ccccc4)NC3=O)c3ccccn23)cc1	0.0387% (active)	-70.4% (active)	-46.8% (active)	16%	-43.6% (active)	13.7%	-78.4% (active)	-49.7% (active)	-76.4% (active)	-43.9% (active)	-31.6% (active)	58%	-19.7% (active)	-47.2% (active)	-52.4% (active)	-28.3% (active)	3.18% (active)	-7.6% (active)	16.2%	11.1%
Cc1cccc(N2CCN(CC(O)COc3ccc(Cl)cc3)CC2)c1 (stereo not given)	97.4%	114%	104%	98.3%	95.7%	91.9%	97.4%	96.4%	97.6%	117%	89.5%	96.8%	95.2%	85.3%	116%	93.7%	84.5%	115%	97.7%	77.1%
O=C1/C(=C/c2ccccc2Br)COc2ccc(O)c(O)c21	-1.56% (active)	47.6%	23.2%	27%	4.99% (active)	15.6%	46.9%	6.99% (active)	-76% (active)	42.3%	48.8%	61.7%	-67.6% (active)	-92.1% (active)	29.5%	-44.9% (active)	22.2%	116%	1.62% (active)	2.79% (active)
Cc1cnc(C(=O)NNc2nc3sc4c(c3c(=O)n2C)C(C)CCC4)cn1 (stereo not given)	15.9%	-2.88% (active)	1.63% (active)	-14.8% (active)	-33.3% (active)	8.78% (active)	-53.8% (active)	-20.8% (active)	-17.5% (active)	8.43% (active)	-6.07% (active)	6.08% (active)	9.01% (active)	-0.356% (active)	27.2%	9.47% (active)	2.74% (active)	21.1%	2.41% (active)	3.79% (active)
COC(=O)c1cc(-c2ccc(S(C)(=O)=O)cc2)[nH]c1N/N=C/c1c(Cl)cccc1Cl	26.2%	14.5%	10.1%	22.8%	26.8%	15.6%	25.7%	58%	43.6%	28.2%	-18.8% (active)	42.2%	39.4%	22.5%	19.2%	53.7%	30.3%	-22.5% (active)	1.59% (active)	6.05% (active)
COc1cc(/C=C\c2cc(/C=C\c3ccc(O)c(OC)c3)n(C(=O)COc3ccc(Cl)cc3Cl)n2)ccc1O	9.52% (active)	2.93% (active)	5.12% (active)	29%	16.3%	10.2%	-12.9% (active)	5.87% (active)	3.79% (active)	26.6%	-4.36% (active)	38.4%	8.09% (active)	8.72% (active)	20.5%	18.7%	14.8%	17.6%	4.35% (active)	-0.332% (active)
OCCCC1CCN(C(Cc2ccccc2)c2ccccc2)CC1 (stereo not given)	100%	76.5%	84.2%	101%	93.2%	70.8%	101%	97.7%	93.2%	64.8%	52%	96.2%	102%	78.3%	84.1%	81.8%	91.4%	97.9%	100%	99.1%
Cc1ccccc1Cn1cnc2ccc(-c3cc(NC(=O)c4ccc(NC5CCN(C)CC5)cc4)n[nH]3)cc21	102%	56.6%	-11.4% (active)	95%	75.9%	68.8%	79.3%	73.2%	56.7%	92.2%	98.3%	91.9%	29.7%	89.2%	105%	107%	68.6%	47.8%	72%	43%
C#CCn1cnc2c(Nc3cccc(NC(=O)C=C)c3)ncnc21	73.3%	90.6%	66%	89.9%	88.2%	71.5%	88.7%	82.6%	100%	87.6%	84.1%	84.8%	83.4%	42.3%	93.3%	69.1%	82.1%	80.5%	81.6%	71.2%
COc1ccccc1Nc1nc2c(s1)C1=CC[C@H]3[C@@H]4CC[C@H]([C@H](C)CCCC(C)C)[C@@]4(C)CC[C@@H]3[C@@]1(C)CC2	103%	101%	97.6%	104%	113%	92.7%	100%	96.7%	94%	110%	115%	105%	99.6%	73.5%	117%	104%	90.5%	132%	109%	104%
O=C(Cn1c2c(c3ccccc31)CCCC2)Nc1ccc(-c2nc3ccccc3s2)cc1	101%	107%	106%	100%	96.9%	94.7%	93.6%	90.1%	79.9%	103%	98.6%	108%	103%	92.6%	98.9%	112%	100%	94%	93.2%	98.8%
O=C(Nc1ccc(NC(=O)c2cc(=O)[nH]c3ccccc23)cc1)Nc1cccc(C(F)(F)F)c1	95.3%	67.8%	58.5%	23.8%	19.5%	69.8%	69.9%	68%	21%	63.6%	92.5%	66.8%	54.2%	71%	134%	95%	71.5%	100%	70.2%	79.6%
CCS/C(Nc1ccccc1)=C(\C#N)C(=O)N/N=C/c1ccc(Cl)cc1Cl	19.9%	9.53% (active)	-6.89% (active)	19.6%	19.1%	31.5%	12.4%	26.6%	34.4%	60.5%	28.3%	47.4%	34.5%	41.9%	56.7%	38.2%	31.5%	-2.1% (active)	9.86% (active)	18.3%
CCn1c(SCC(=O)c2ccc(Br)cc2)nnc1-c1ccncc1	106%	107%	81.7%	99.2%	99.6%	102%	98.9%	96.8%	101%	109%	104%	102%	107%	91.4%	116%	109%	95.6%	91.1%	108%	101%
